The target of test [1] is RAC-alpha serine/threonine-protein kinase (Homo sapiens) (UniProt P31749). The settings on record: at 0.1 µM.
For test [2] the target is unchanged. The settings on record: at 1 µM.
Test [3] has as its target RAC-beta serine/threonine-protein kinase (Homo sapiens) (UniProt P31751). The settings on record: at 0.1 µM.
The target is the same in test [4]. The settings on record: at 1 µM.
The target in test [5] is RAC-gamma serine/threonine-protein kinase (Homo sapiens) (UniProt Q9Y243). The settings on record: at 0.1 µM.
RAC-gamma serine/threonine-protein kinase (Homo sapiens), sequence (Q9Y243 whole entry): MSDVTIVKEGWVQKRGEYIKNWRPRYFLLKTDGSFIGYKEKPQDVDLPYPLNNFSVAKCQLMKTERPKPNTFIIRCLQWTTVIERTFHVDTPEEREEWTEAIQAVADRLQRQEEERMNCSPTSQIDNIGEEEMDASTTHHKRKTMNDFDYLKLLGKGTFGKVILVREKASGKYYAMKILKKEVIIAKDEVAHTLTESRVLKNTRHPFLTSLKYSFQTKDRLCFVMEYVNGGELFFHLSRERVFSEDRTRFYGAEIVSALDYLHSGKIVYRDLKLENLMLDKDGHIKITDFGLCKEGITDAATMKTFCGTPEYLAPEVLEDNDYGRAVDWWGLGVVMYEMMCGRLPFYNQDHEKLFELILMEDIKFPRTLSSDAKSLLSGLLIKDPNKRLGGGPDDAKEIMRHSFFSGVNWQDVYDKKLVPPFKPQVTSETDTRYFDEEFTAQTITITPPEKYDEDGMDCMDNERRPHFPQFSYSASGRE
For test [6] the target is unchanged. The settings on record: at 1 µM.
Test [7] concerns the target G protein-coupled receptor kinase 6 (Homo sapiens) (UniProt P43250). The note with it: at 0.1 µM.
Test [8] shares this target. The settings on record: at 1 µM.
The target in test [9] is T1, Rhodopsin kinase GRK7 (Homo sapiens) (UniProt Q8WTQ7).
T1 sequence (whole entry): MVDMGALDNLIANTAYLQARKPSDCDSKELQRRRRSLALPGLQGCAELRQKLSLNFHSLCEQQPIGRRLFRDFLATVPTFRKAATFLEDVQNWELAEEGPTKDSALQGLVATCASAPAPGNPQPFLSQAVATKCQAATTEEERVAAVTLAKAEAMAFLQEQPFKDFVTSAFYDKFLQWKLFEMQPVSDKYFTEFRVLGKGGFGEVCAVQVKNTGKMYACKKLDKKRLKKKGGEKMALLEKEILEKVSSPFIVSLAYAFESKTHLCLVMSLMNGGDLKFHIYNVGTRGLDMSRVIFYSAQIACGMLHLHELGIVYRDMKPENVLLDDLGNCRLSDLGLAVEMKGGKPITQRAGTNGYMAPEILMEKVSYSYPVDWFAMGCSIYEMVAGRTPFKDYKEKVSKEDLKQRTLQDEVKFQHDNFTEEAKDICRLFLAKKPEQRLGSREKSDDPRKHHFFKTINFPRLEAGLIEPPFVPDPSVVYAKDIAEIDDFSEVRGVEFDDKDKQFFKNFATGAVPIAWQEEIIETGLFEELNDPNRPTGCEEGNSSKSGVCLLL
The note with it: at 0.1 µM.

Test [10] deals with T1, Rhodopsin kinase GRK7 (Homo sapiens). The settings on record: at 1 µM.
The target in test [11] is Serine/threonine-protein kinase MRCK alpha (Homo sapiens) (UniProt Q5VT25). The settings on record: at 0.1 µM.
Serine/threonine-protein kinase MRCK alpha (Homo sapiens), sequence (Q5VT25 whole entry): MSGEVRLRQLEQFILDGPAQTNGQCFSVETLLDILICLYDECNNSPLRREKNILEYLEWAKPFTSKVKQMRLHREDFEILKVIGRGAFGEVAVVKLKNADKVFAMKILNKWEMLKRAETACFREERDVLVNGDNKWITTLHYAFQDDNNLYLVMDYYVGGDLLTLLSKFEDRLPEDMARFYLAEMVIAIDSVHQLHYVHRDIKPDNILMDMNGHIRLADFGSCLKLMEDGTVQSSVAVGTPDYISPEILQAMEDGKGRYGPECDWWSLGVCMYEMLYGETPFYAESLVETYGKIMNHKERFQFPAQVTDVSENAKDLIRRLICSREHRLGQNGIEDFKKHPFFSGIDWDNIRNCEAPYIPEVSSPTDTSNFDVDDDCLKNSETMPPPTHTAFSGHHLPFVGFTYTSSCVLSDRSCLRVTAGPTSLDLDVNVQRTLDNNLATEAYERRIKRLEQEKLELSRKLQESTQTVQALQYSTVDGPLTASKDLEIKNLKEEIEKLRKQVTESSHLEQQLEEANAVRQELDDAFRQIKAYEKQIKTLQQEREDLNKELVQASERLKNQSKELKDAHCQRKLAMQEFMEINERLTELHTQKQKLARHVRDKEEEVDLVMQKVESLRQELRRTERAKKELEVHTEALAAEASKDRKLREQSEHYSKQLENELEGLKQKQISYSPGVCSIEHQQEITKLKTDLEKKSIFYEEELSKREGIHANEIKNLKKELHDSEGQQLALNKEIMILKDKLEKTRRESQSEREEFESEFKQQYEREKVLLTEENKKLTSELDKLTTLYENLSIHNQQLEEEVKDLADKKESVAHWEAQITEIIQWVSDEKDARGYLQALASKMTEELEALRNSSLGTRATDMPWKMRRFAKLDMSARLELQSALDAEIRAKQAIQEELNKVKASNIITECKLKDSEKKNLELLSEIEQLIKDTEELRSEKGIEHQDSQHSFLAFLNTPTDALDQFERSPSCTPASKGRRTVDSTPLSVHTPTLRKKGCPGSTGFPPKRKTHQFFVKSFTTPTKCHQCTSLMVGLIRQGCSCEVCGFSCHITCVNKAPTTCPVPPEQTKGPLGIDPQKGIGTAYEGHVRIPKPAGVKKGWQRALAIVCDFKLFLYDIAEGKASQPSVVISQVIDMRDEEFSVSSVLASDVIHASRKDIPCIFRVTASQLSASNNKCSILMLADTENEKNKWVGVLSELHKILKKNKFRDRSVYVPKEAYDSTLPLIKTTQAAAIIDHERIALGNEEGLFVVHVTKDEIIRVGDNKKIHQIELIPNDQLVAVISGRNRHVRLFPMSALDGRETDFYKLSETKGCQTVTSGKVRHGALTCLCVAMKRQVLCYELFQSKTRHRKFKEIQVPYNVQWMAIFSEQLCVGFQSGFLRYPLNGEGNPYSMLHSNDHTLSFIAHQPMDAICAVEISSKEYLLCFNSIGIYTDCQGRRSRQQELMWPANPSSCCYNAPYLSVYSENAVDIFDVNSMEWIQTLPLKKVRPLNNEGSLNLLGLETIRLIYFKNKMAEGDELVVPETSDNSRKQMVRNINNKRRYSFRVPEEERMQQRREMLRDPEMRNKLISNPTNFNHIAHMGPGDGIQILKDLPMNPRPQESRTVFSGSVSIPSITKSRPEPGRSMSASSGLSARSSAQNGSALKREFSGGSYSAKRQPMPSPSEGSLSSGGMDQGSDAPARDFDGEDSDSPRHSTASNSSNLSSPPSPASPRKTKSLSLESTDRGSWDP
Test [12] shares this target. The settings on record: at 1 µM.
Test [13] addresses Serine/threonine-protein kinase MRCK beta (Homo sapiens) (UniProt Q9Y5S2). The settings on record: at 0.1 µM.
Test [14] has the same target. The settings on record: at 1 µM.
The target in test [15] is Ribosomal protein S6 kinase alpha-5 (Homo sapiens) (UniProt O75582). The settings on record: at 0.1 µM.
Ribosomal protein S6 kinase alpha-5 (Homo sapiens), sequence (O75582 whole entry, looked up): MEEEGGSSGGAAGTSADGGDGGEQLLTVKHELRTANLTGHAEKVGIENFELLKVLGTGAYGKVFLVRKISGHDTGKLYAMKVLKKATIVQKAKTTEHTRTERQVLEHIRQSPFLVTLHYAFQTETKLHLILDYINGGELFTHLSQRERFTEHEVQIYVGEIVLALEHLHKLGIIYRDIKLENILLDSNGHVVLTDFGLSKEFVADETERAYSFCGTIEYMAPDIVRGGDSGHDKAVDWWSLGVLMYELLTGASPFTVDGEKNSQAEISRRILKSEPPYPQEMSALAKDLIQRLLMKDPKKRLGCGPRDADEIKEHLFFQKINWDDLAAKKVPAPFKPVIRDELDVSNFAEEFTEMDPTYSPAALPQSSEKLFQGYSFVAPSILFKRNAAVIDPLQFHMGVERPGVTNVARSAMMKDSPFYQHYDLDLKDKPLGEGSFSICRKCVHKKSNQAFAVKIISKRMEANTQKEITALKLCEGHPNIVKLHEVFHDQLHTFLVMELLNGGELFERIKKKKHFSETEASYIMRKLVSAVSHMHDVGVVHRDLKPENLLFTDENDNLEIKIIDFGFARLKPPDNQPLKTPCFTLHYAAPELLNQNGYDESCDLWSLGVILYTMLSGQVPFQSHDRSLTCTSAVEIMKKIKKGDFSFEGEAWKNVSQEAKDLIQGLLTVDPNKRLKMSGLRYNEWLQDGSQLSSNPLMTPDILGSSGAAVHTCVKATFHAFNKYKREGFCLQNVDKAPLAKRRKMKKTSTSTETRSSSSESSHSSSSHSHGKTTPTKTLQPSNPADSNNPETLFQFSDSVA
For test [16] the target is unchanged. The note with it: at 1 µM.
The target of test [17] is Ribosomal protein S6 kinase alpha-4 (Homo sapiens) (UniProt O75676). The note with it: at 0.1 µM.
Ribosomal protein S6 kinase alpha-4 (Homo sapiens), sequence (O75676 whole entry, looked up): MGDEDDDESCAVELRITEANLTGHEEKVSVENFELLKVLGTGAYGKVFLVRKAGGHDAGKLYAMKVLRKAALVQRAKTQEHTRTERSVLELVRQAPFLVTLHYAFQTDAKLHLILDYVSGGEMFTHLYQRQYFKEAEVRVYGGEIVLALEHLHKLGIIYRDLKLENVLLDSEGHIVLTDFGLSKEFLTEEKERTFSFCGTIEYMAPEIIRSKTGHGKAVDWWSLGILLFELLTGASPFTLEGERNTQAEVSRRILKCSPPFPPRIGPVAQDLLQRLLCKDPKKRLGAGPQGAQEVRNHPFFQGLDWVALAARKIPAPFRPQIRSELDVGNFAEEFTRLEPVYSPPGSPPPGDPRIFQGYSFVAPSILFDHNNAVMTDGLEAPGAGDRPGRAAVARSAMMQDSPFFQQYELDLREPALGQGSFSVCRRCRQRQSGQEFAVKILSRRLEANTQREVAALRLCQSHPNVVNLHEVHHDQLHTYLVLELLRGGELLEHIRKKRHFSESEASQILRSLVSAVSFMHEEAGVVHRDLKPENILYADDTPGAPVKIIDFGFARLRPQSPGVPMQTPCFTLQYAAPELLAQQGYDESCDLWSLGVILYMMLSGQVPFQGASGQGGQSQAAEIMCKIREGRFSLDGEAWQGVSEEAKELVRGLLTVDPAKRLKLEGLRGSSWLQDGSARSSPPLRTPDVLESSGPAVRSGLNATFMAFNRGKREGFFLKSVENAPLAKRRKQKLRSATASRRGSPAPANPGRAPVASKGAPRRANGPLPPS
For test [18] the target is unchanged. The settings on record: at 1 µM.
The target of test [19] is Ribosomal protein S6 kinase beta-1 (Homo sapiens) (UniProt P23443). The settings on record: at 0.1 µM.
Ribosomal protein S6 kinase beta-1 (Homo sapiens), sequence (P23443 whole entry, looked up): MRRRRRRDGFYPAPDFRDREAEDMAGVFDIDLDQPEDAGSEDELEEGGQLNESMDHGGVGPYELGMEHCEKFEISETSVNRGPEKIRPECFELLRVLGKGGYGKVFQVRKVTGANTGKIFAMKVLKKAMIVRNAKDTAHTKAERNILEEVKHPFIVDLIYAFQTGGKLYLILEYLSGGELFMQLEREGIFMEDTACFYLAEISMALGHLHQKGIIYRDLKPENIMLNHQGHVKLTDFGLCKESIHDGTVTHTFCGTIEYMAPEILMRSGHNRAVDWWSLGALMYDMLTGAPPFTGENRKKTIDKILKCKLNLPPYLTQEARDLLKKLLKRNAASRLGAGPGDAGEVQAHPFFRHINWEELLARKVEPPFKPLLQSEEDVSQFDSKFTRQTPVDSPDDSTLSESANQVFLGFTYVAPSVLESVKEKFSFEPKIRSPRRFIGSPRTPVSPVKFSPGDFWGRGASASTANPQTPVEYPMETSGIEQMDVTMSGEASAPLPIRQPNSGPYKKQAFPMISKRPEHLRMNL
Test [20] shares this target. The note with it: at 1 µM.

G protein-coupled receptor kinase 6 (Homo sapiens), sequence (P43250 whole entry, looked up): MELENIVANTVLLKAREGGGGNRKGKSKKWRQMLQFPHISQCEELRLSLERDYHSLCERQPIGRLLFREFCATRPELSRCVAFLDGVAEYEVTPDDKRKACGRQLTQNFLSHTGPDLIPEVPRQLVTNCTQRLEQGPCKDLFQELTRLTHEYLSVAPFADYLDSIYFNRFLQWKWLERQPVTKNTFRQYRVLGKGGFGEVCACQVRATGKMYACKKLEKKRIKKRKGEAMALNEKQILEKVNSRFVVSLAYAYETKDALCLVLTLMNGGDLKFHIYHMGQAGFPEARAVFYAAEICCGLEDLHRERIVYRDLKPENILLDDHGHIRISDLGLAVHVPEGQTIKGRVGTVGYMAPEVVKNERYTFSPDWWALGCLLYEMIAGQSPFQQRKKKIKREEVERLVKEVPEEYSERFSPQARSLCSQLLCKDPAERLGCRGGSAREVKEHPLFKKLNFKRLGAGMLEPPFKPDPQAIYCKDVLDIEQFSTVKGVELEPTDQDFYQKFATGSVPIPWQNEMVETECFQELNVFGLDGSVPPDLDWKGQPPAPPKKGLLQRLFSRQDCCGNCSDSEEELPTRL

As to `c1cnn2ncc(-c3ccnc(Nc4ccc5c(c4)OCCO5)n3)c2c1`, the inhibition (usually the change of the read-out against control, counted positive when it falls) in test [1] worked out at 0.86%; in test [2] it was 0.95%; in test [3] it was 2.29%; in [4] it was 1.47%; in test [5], 1.09%; in test [6], 2.1%. The inhibition was 7.21% in test [7]; 4.01% in test [8]; 4.35% in [9]; 2.89% in [10]; -0.46% in test [11]; 0.87% in test [12]. Further, the inhibition was 1.21% in [13]; 1.8% in [14]; 4.5% in test [15]; 6.82% in test [16]; 2.97% in test [17]; 6.51% in [18]. The inhibition in test [19] was 1.67%; in test [20], 5.63%.

Consider `CS(=O)(=O)CCNCc1nc(-c2ccc3ncnc(Nc4ccc(F)c(Cl)c4)c3c2)cs1`, for which the inhibition in [1] is 0.62%; in test [2], -0.01%; in [3] it was 0.07%; in [4] it was 1.1%; in test [5] it was 1.52%; in test [6] it was -0.89%. The inhibition is 1.59% in test [7]; 3.85% in [8]; 5.77% in [9]; -4.62% in test [10]; 1.82% in [11]; 3.22% in [12]. Further, the inhibition in test [13] is -0.31%; in [14], -0.48%; in test [15], 1.46%; in test [16] it was 6.15%; in [17], 1.32%; in [18] it was 1.96%. Also, the inhibition in [19] was -0.63%; in test [20], 1.77%.

Regarding `COc1cc2ncn(-c3cc(O[C@H](C)c4ccccc4Cl)c(C(N)=O)s3)c2cc1OC`, the inhibition worked out at 1.41% in [1]; 2.07% in test [2]; 2.49% in [3]; 2.19% in [4]; 0.81% in test [5]; 1.74% in test [6]. For the same compound, the inhibition in [7] was 3.78%; in test [8] it was 15%; in [9], 5.01%; in test [10] it was 10.8%; in [11], 1.89%; in test [12], 5.55%. Further, the inhibition is 0.35% in [13]; 1.02% in [14]; -1.18% in [15]; 3.73% in test [16]; 4.32% in test [17]; 13.8% in test [18]. The inhibition was found to be 1.42% in test [19] and 4.7% in [20].

Consider `CC1=C(C(=O)Nc2ccc3[nH]ncc3c2)C(c2ccc3ccccc3c2)CC(=O)N1` (stereo not given), for which the inhibition in test [1] was 0.52%; in test [2] it was 0.98%; in test [3], 0.74%; in [4], 1.1%; in [5], 1.23%; in test [6], 3.76%. For the same compound, the inhibition was determined as 2.91% in [7]; 13.5% in [8]; 2.64% in [9]; 4.56% in test [10]; 3.1% in test [11]; 22.7% in test [12]. Moreover, the inhibition worked out at 5.85% in test [13]; 37.9% in test [14]; 10.7% in test [15]; 47.6% in test [16]; 6.16% in test [17]; 34.1% in test [18]. In addition, the inhibition came to 2.41% in test [19] and 21.4% in test [20].

Regarding `CC1=C(C(=O)Nc2ccc3[nH]ncc3c2)C(c2ccc(F)cc2)NC(=O)N1` (stereo not given), the inhibition was -0.22% in test [1]; 0.8% in test [2]; 0.33% in test [3]; 1.45% in test [4]; 0.5% in test [5]; 2.79% in test [6]. Moreover, the inhibition came to 5.16% in test [7]; 7.3% in [8]; 2.44% in [9]; 6.49% in [10]; 2.04% in [11]; 12.4% in test [12]. Moreover, the inhibition was found to be 5.57% in [13]; 29.9% in test [14]; 8.51% in test [15]; 34.2% in test [16]; 3.34% in [17]; 16.7% in test [18]. The inhibition in test [19] was 1.64%; in test [20], 13.8%.

`CCn1c(-c2nonc2N)nc2cncc(C(=O)N3CCNCC3)c21`: the inhibition is 0.91% in [1]; 2.57% in [2]; 2.91% in test [3]; 2.21% in test [4]; 2.05% in [5]; 5.1% in test [6]. Besides, the inhibition in [7] is 6.32%; in test [8], 9.53%; in test [9] it was 7.48%; in test [10] it was 9.01%; in test [11], 5.33%; in [12], 7.84%. Moreover, the inhibition in test [13] worked out at 0.36%; in [14] it was 3.02%; in test [15], 5.57%; in test [16], 7.4%; in test [17], 3.28%; in [18] it was 4.71%. Further, the figures for the inhibition in [19] and in [20] were 2.87% and 4.44%, respectively.

For `NCc1ccc(-c2nc(-c3ccc(Cl)c(O)c3)c(-c3ccncc3)[nH]2)cc1`, the inhibition in [1] was 0.06%; in test [2], 0.47%; in test [3], -1.18%; in test [4] it was -0.26%; in test [5], -0.23%; in [6] it was 0.68%. The inhibition in [7] is -0.28%; in [8] it was -0.98%; in test [9] it was -2.26%; in test [10] it was 2.84%; in test [11] it was 0.67%; in test [12], -0.06%. Further, the inhibition in test [13] is -1.19%; in test [14] it was 1.3%; in test [15], 0.16%; in [16], 2.56%; in test [17], -0.59%; in test [18], 2.82%. For the same compound, the inhibition in [19] is 0.03%; in [20] it was 0.71%.

(Values after ChEMBL document CHEMBL1961873, “Compounds: GSK PKIS; Assays: Nanosyn kinase panel” (2012).)
